Sampled rows, rich in hits. Any-hit rate of the full collection: about 1.6%.
KCNQ2 block: rat KCNQ2 potassium channel inhibitors, primary screen, cell-based, CHO-K1, FluxOR thallium flux, B-score; Potassium voltage-gated channel subfamily KQT member 2 (Rattus norvegicus), O88943; 310,000 compounds, 1.1% hits; B-score at 10 µM; 20 min; stronger effect = lower value;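 active = fluorescence ratio B-score at most minus 3 library SDs, with starting brightness B-score within 2 library SDs, cut at about -5.5 in these data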
Target sequence (O88943 whole entry, looked up): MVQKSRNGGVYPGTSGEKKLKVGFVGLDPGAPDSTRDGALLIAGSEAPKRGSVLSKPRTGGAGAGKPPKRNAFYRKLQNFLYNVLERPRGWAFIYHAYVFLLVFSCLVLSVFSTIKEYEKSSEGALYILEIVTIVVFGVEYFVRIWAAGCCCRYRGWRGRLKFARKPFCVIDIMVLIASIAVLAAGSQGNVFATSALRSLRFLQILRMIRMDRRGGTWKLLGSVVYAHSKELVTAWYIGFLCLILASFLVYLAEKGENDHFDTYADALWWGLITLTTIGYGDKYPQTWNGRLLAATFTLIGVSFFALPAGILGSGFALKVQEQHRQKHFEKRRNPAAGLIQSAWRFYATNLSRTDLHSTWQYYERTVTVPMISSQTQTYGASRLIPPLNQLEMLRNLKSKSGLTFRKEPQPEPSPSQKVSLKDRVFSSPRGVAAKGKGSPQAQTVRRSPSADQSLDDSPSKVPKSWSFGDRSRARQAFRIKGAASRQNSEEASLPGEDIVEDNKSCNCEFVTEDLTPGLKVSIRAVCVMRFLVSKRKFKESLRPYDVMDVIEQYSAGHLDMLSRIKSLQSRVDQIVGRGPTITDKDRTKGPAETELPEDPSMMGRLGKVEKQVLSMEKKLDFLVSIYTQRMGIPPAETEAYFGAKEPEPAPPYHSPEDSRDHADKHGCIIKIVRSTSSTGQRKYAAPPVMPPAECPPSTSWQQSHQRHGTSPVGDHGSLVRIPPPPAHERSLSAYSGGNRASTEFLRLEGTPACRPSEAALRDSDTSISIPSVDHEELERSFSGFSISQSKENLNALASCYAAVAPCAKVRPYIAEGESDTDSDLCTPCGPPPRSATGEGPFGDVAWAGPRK
KCNQ2 pot: potentiators of rat KCNQ2 potassium channel; Potassium voltage-gated channel subfamily KQT member 2 (Rattus norvegicus), O88943; CHO-K1 KCNQ2, FluxOR thallium flux fluorescence; stronger effect = higher value; B-score at 10 µM; 310,000 compounds, 0.54% hits; AID 2239, 2010;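 active = fluorescence ratio B-score at least 3 SD of library B-scores, with initial fluorescence B-score within 3 of them, cut at about 5.3 in these data; same plate scores as AID 2156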;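 note: B-score of peak minus minimum over baseline fluorescence ratio after K+ and Tl+ stimulus; positive B-score means potentiation of KCNQ2 with more thallium influx and brighter signal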
* = called active by the depositor; i = inactive; x = not tested or not shown.

SMILES	KCNQ2 block	KCNQ2 pot
O=C(CN(C1CCCCC1)C1CCCCC1)N1CCc2ccccc2C1	-8.03*	-8.03
NC(=NCCc1c[nH]c2ccccc12)NC(=O)c1ccc(Cl)cc1	-5.69*	-5.69
COc1ccc(Nc2nc(N3CCN(S(C)(=O)=O)CC3)nc3ccccc23)c(OC)c1	i	x
Cc1cccc(CCNC(=O)C2CCC(=O)N(Cc3ccccc3F)C2)n1 (stereo not given)	i	0.99
O=C(C[n+]1ccccc1)Nc1ccccc1C(F)(F)F	i	x
CC(C)(C)c1nc(SCC(=O)N2CCCC2)c2ccccc2n1	i	5.13
O=C(O)c1ccc(Cl)cc1Nc1nc2cc(Cl)ccc2o1	i	1.41
O=C(Nc1ccc2ccccc2c1)c1ccc(Cl)cc1Cl	i	0.71
CSc1cccc(NC(=S)N(Cc2ccc(C)cc2)Cc2ccccn2)c1	i	x
CC(C)c1cccc(C(C)C)c1NC(=O)COC(=O)[C@H](C)NC(N)=O	i	0.66
CCc1nnc(SCC(=O)N2CCCC(N3CCN(c4ccccc4C)CC3)C2)o1 (stereo not given)	i	x
COc1ccccc1C(=O)NCCSCc1ccccc1Cl	-6.38*	-6.38
CC(c1ccccc1)N(CCC(c1ccccc1)C1CCOC(C)(C)C1)C(=O)c1ccco1 (stereo not given)	i	x
Cc1cc(C)c(Cn2c3ccccc3c3cnn(CC(=O)NCCN4CCOCC4)c(=O)c32)c(C)c1	i	1.57
O=[N+]([O-])c1ccc(/C=N/Nc2nc(N3CCCCC3)nc(N3CCCCC3)n2)o1	-5.56*	-5.56
CCOc1ccc(CC(=O)Nc2c3c(nn2C(C)(C)C)CS(=O)(=O)C3)cc1	i	0.24
CN(C)CCn1c2c(c(SCC(=O)NCc3ccccc3)nc1=O)CCCC2	i	x
O=C(Nc1ccccc1N1CCCC1)c1ccccc1Cl	-6.08*	-6.08
CCC(=O)NCC(c1cccs1)N1CCOCC1 (stereo not given)	i	0.5
COCC(=O)Nc1sc2c(c1C(=O)OC)CCCC2	i	x
CC(c1nnnn1C(C)(C)C)N(Cc1cccnc1)Cc1ccccc1Cl (stereo not given)	i	x
CCCn1c(SCC(=O)Nc2ccccc2-c2ccccc2)nnc1-c1ccoc1C	-5.8*	-5.8
CCN(CC(=O)NCc1ccc(F)cc1)C(=O)c1cccnc1SC	i	2.31
CCOc1ccccc1NC(=O)c1cc(-c2cc(OC)c(OC)c(OC)c2)nc2ccccc12	-6.11*	-6.11
Cc1cccc(C(=O)NNC(=S)NC(=O)c2ccccc2)c1	i	0.69
SMILES	KCNQ2 block	KCNQ2 pot
Cc1cc2c(ncn2C)c(NS(=O)(=O)c2ccc(F)cc2)c1C	i	0.03
c1ccc(-c2cn(-c3ccccc3)c3ncnc(NCCCN4CCOCC4)c23)cc1	-5.59*	-5.59
COc1cc2[nH]c(C(=O)NCCc3ccccc3)cc2c(OC)c1OC	i	0.23
COc1ccccc1OCC(O)Cn1nc(C)cc1C (stereo not given)	i	x
CC1CC(C)CN(CCCNC(=O)c2ccc3c(c2)NC(=O)CS3)C1 (stereo not given)	i	x
COC(=O)c1ccc2c(=O)n(CCN3CCOCC3)c(SCC(=O)Nc3ccccc3Cl)nc2c1	-6.21*	-6.21
O=C(Oc1ccccc1)n1c(=S)oc2ccccc21	i	3.32
Cc1cccc(C(=O)NNC(=O)c2c(-c3ccccc3Cl)noc2C)c1O	i	x
O=C(O)c1ccc2c(c1)C(=O)N(c1cc([N+](=O)[O-])ccn1)C2=O	i	0.45
CN(C)/C=C(\C#N)S(=O)(=O)c1ccc(Cl)cc1	-6.76*	-6.76
CC(C)CNC(=O)C(=O)NCC1OCCCN1S(=O)(=O)c1cccs1 (stereo not given)	i	x
CN(C)c1ccc(/C=C(\NC(=O)c2ccccc2)C(=O)NCCN2CCOCC2)cc1	i	x
Cc1ccccc1CN1CCN(Cc2ccccc2C(F)(F)F)CC1	i	x
CCC1CCCCN1C(=O)Cn1c(=O)n(CCCC(=O)NCc2ccco2)c(=O)c2sccc21 (stereo not given)	i	x
COc1ccc(C2=Nc3ccc(C)cc3C(c3ccccc3)N2CC(=O)NN)cc1 (stereo not given)	i	2.66
CN(C)S(=O)(=O)c1ccc(C(=O)OCC2COC(C)(C)O2)cc1 (stereo not given)	i	x
O=C(O)CN1C(=O)c2ccc(C(=O)c3ccccc3)cc2C1=O	i	1.38
CCN(C(=O)/C=C/c1ccccc1)C1CCCCC1	-5.8*	-5.8
O=C(c1sc2ccccc2c1Cl)N1CCN(c2ccccc2F)CC1	i	x
CC(NC(=O)COC(=O)C1CCC1)c1ccccc1 (stereo not given)	i	x
COc1ccccc1-n1c(=S)sc2c(=O)n(Cc3ccco3)c(SC)nc21	-6.92*	-6.92
Cc1ccc(NC(=O)CN(c2ccc(Cl)cc2)S(=O)(=O)c2cc([N+](=O)[O-])ccc2Cl)c(C)c1	-7.87*	-7.87
CCOC(=O)Cc1csc(NC(=S)NC(=O)c2ccccc2Br)n1	i	9.64*
C(#Cc1ccccc1)CN1CCCCC1	i	6.3*
Cc1cc(C)c(NC(=O)CCCC(=O)O)c(Cl)c1	i	x
SMILES	KCNQ2 block	KCNQ2 pot
O=C(CN(C1CCCCC1)S(=O)(=O)c1ccccc1)N1CCCC1	i	x
COc1cc(/C=C2\C(=N)N3N=C(S(C)(=O)=O)SC3=NC2=O)ccc1OS(=O)(=O)c1ccc(C)cc1	i	2.11
COc1ccc(CC2(CO)CCN(Cc3ccc4nsnc4c3)CC2)cc1	i	x
O=C(NCC1(c2ccccc2)CCCC1)C(=O)NCC1(c2ccccc2)CCCC1	i	x
COc1cccc(NC(=O)NCCc2ccc(Cl)cc2)c1	i	x
CN(C(=O)CSc1nnc(-c2ccc(OC(F)F)cc2)n1N)C1CCS(=O)(=O)C1 (stereo not given)	i	0.2
Cc1ccc(S(=O)(=O)/N=C/c2cc(Br)ccc2O)cc1	i	4.31
CCN(CC(=O)NC(=O)Nc1ccccc1F)Cc1ccccc1	i	x
CC1(C(=O)c2ccccc2)C2c3c(ccc4ccccc34)OC(=O)C21C(=O)N1CCOCC1 (stereo not given)	-7.87*	-7.87
CCc1nc(SCc2ccc(OCC(C)C)cc2)n[nH]1	i	x
COc1ccc(CN2CCC(Cc3ccccc3)CC2)cc1OC	i	0.03
OCC1(CCOc2ccccc2)CCN(Cc2ccncc2)CC1	i	x
CC1(C)CC(c2nc(-c3ccc(Br)cc3)cs2)CCS1 (stereo not given)	i	x
COc1c(CC=C(C)C)cc(C2CC(=O)c3c(O)cc(O)cc3O2)cc1CC=C(C)C (stereo not given)	-5.6*	-5.6
COc1ccc(-c2cc(N)n(S(=O)(=O)c3c(F)c(F)c(F)c(F)c3F)n2)cc1OC	-8.75*	-8.75
CN(C(=O)c1nn(C)c2c1CSc1ccccc1-2)c1ccc(F)cc1	-6.51*	-6.51
COc1ccccc1NC(=O)c1sc2ncn(Cc3ccccc3C)c(=O)c2c1C	-5.85*	-5.85
CCOc1ccc(CCNC(=O)C2CCCN2C(=O)OCc2ccccc2)cc1OCC (stereo not given)	i	x
Cc1cccc(-c2nc(NCCCN3CCOCC3)c3ccccc3n2)c1	-5.92*	-5.92
